Compound activity: PubChem, National Center for Advancing Translational Sciences (NCATS)
Pf Dd2 growth: Plasmodium falciparum Dd2 growth inhibition; P. falciparum Dd2 growth, SYBR Green, 72 h; Potency, µM (series often up to 28.9 µM), for inactives: top-dose activity, negative = inhibition, hits mostly inhibitors; 120,000 compounds, 4.3% hits; AID 1347417; active = well fitted inhibition curve with a large enough effect;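 also: plate controls were DMSO vehicle for no effect and reference drug for full effect; nearly all actives have a fitted effect of over 65% in size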
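Infected erythrocytes (Dd2, 0.3% parasitemia, 2.5% hematocrit final) are added to compound in RPMI-1640/Albumax II medium, grown 72 h at 37C in low oxygen, then lysed with saponin/Triton-X containing SYBR Green and read by fluorescence.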
The depositor's hits bear a star; i = inactive; [ ] = remark or other dose. This is one part of a sample in which hits are shown more often than they occur. Potency is read from the fitted curve at half-maximal effect.

SMILES	Pf Dd2 growth
O=C(NCc1nnc2cc(-c3nc(C4CC4)no3)ccn12)c1ccccc1Cl	-5%
CC(=O)NCC(=O)N1Cc2ccccc2CC2(CCN(CC3CCCCC3)C2)C1 (stereo not given)	-24%
CN1CCN(c2cc(=O)c3ccnc(N4CCN(c5ccccn5)CC4)c3o2)CC1	-14%[44.1 µM]
O=C(Cn1cccc1-c1nc(-c2ccccc2)no1)N1CCN(c2ccccc2F)CC1	7.9µM*
Cc1cccc(C)c1-c1nc(C(=O)NCc2cccnc2)n2ccccc12	-19%
CCCn1cc(C2CCN(S(=O)(=O)c3ccccc3Cl)CC2)c2ccccc21	-1%
O=C1C(OCC2CC2)C2(CCCCC2)N1C1CCN(Cc2ccncc2F)CC1 (stereo not given)	i
N#Cc1ccc(S(=O)(=O)N2CCc3n[nH]c(=O)n3CC2)cc1	42%
COc1ccccc1CNC(=O)c1ccc(CSc2nc3ccncc3n2Cc2ccccc2C)cc1	7.1µM*
O=C1Nc2ccccc2CC12CCN2[S+](=O)([O-])c1cccc(C(F)(F)F)c1 (stereo not given)	-8%
O=C(NCCC1CCN(C(=O)Nc2cc(F)ccc2F)CC1)c1ccccc1	-13%
COCCOC1CN(C2CCN(Cc3ccc(F)c(F)c3)CC2)C12CCCCC2 (stereo not given)	2.5µM*
COCCN1C(=O)c2ccccc2C(C(=O)Nc2nncs2)C12CCCC2 (stereo not given)	-10%
COc1cccc(N2C(=O)NC(=NC3CCCCC3)C23CCN(C(=O)c2ccccc2)C3)c1 (stereo not given)	-28%
C1CCC2(CC1)C(OCC1CC1)CN2C1CCNCC1 (stereo not given)	4µM*
O=C(C1CCCC1)N1C[C@@H](COc2ccncc2)[C@H](c2ccccn2)C1	0%
CC(C)CC(=O)N1CCCN(S(C)(=O)=O)c2ccccc21	-1%
CC(C)N1CC2(C1)C(=O)N(Cc1ccccc1F)C(=O)[C@@H]1C[C@@H](O)CN12	5%[44.1 µM]
CCn1nccc1C(=O)N1CCCC(c2nnnn2C)C1 (stereo not given)	6%
COc1ccc(C(CC(=O)NCc2ccccc2)c2c[nH]c3ccccc23)cc1OC (stereo not given)	-7%
Cn1c(CO[C@H]2CN(C(=O)C3CCOCC3)C[C@H]2F)nc2ccccc21	-1%[44.1 µM]
Cc1ccc(C)c(N2CCN(C(=O)CCNS(=O)(=O)c3ccc4c(c3)CCN4C(=O)C3CC3)CC2)c1	-1%
O=C(NC1C[C@H]2CC[C@@H](C1)N2C(=O)CCC1CCCCC1)c1ccncc1 (stereo not given in full)	i
O=C(NCc1ccco1)N1CC(c2noc(C3CCCN3CC3CC3)n2)C1 (stereo not given)	i
O=C(CCc1nc2ccccc2s1)N1CCC(c2noc(-c3ccncc3)n2)C1 (stereo not given)	24%[5.79 µM]
SMILES	Pf Dd2 growth
COCC(=O)N1CCCC(C(=O)NCc2ccc3nsnc3c2)C1 (stereo not given)	0%
COc1cc(C2CC(=O)Nc3c2c(C)nn3-c2nc(C)cc(C)n2)cc(OC)c1O (stereo not given)	-26%
NC[C@H]1O[C@H](Cc2cc(-c3ccc(F)cc3)on2)CC[C@@H]1O	i
O=S(=O)(NC[C@H]1O[C@@H](CO)[C@@H](O)[C@H]1N1CCOCC1)c1cccs1	12%[44.1 µM]
Cc1ccc(-c2nc3ccccc3n3c(-c4ccccc4)c4c(=O)n(C)c(=O)n(C)c4c23)cc1	62%
CCCCN(C)CCCNC(=O)Cn1ncc2c3ccccc3n(Cc3cc(C)ccc3C)c2c1=O	0.45µM*
CCn1cc(S(=O)(=O)c2ccccc2)c(=O)c2cc(F)c(N3CCN(c4ccccc4)CC3)cc21	3.2µM*
COCc1nc2nccc(-c3ccc4c(c3)OCCCO4)n2n1	-13%
COc1ccc(C2Cn3nnc(-c4noc(COc5cccc(C)c5)n4)c3CO2)cc1 (stereo not given)	10µM*
CCc1ccc(C2Sc3ccccc3NC3=C2C(=O)c2ccccc23)cc1 (stereo not given)	2µM*
COc1cccc(C(=O)N2CCn3c(nnc3C3CC3)C2)c1	7%[44.1 µM]
O=C(NCc1ccc(F)cc1)C1COC2(CCCCC2)N1C(=O)c1cccc(F)c1 (stereo not given)	-11%
CCCNC(=O)N1CCCCCCN(C)C(=O)CC1	-12%
Cc1ccc(S(=O)(=O)Cc2ccc(C(=O)N3CCN(c4cccc(C)c4C)CC3)o2)cc1	-10%
Cc1cccc(N2C(=O)C(CC(=O)Nc3cccc(F)c3)N(CCc3ccncc3)C2=O)c1 (stereo not given)	-18%
O=C(c1ccccc1)N1CCCCC12Cc1ccccc1NC2=O (stereo not given)	i
CC(C)NC(=O)N[C@H]1C[C@@H](Cc2cc(CCO)on2)C1(C)C	-11%[44.1 µM]
CN(C)c1ccc(-c2noc([C@@H]3CCCN3C3CCOCC3)n2)cn1	i
CO[C@H]1[C@H](NC(=O)Cc2ccccc2C)c2ccccc2C12CCNCC2	0%
O=C(NCc1cccs1)c1nc(-c2ccsc2)c2ccccn12	i
COC1C(=O)N(C2CCN(C(=O)c3cccnc3)CC2)C12CCOCC2 (stereo not given)	12%
Cc1ccc(-c2nnc(C3CN(C(=O)c4cccc(F)c4)CC34CCOCC4)o2)cc1 (stereo not given)	4µM*
CCc1ccccc1Nc1sc(C(=O)c2cccc(OC)c2)c(N)c1S(=O)(=O)c1ccccc1	11µM*
CCCNC(=O)N1C[C@@H](Oc2ccccc2)C[C@@H]1C(=O)NCCOC	0%
Cn1ccc(C(=O)N2CCC(N3CCCC(C(=O)N4CCCC4)C3)CC2)n1 (stereo not given)	11%
SMILES	Pf Dd2 growth
OC1(c2csc(CN3CCc4ccccc4C3)n2)CCN(Cc2ccccc2F)CC1	i
Cn1ccc(NC(=O)c2ccc3c(c2)NC(C)(COc2ccccc2)CO3)n1 (stereo not given)	i
CC1CCN(C(=O)CSc2nnc(-c3ccccc3Cl)o2)CC1	-13%
O=C(Cn1cnc2onc(-c3ccc(Cl)cc3)c2c1=O)Nc1ccc(F)cc1	-22%
CCN(CC)c1cc(CCC(=O)NCCN(C)C2CCCCC2)ccn1	1.6µM*
O=C(c1nc(-c2ccc(Cl)cc2)c2ccccn12)N1CCOCC1	-21%[44.1 µM]
COc1ccc(CC(=O)N2CC3(Cc4ccccc4N(C(C)=O)C3)C2)cc1	-20%
CCOC(=O)c1cnc2c(C)cccc2c1NCCc1ccc(OC)c(OC)c1	i
CS(=O)(=O)N1CCC(CC(=O)NC2CCCCC2)C1 (stereo not given)	-2%
COc1ccc(-c2cn(C)c(=O)n3cc(CN4CCNC(=O)C4)nc23)c(C(F)(F)F)c1	-38%[44.1 µM]
Cc1ccc2c(=O)cc(C(=O)Nc3sc4c(c3C(=O)NCc3ccco3)CCC4)oc2c1C	38%
COCc1noc([C@@H]2CN(C(=O)CCc3c[nH]c4ccccc34)C[C@H]2C(N)=O)n1	-6%
COCCCNC(=O)N1C[C@@H]2CCCN3CCC[C@@H]([C@H]23)[C@H]1CCCC(=O)NCC1CC1	-16%
COc1ccc(C2=C(C(C)=O)Sc3nnc(-c4ccccc4)n3N2C(C)=O)cc1	-13%
CC(C)=CCC1(CO)CCCN(Cc2[nH]c3ccc(F)cc3c2C)C1 (stereo not given)	2.2µM*
CCCCCS(=O)(=O)c1oc(-c2cccs2)nc1S(=O)(=O)c1ccc(C)cc1	7%
O=C1c2cnc(-c3cccc(CO)c3)nc2OCCN1c1cccc(C(F)(F)F)c1	14µM*
Cc1ncccc1OC1(C(=O)O)CCN(C(=O)Cc2ccn(C)c2)CC1	3%
